Our source for the Potency values is PubChem BioAssay AID624048 (National Center for Advancing Translational Sciences (NCATS), 2012).

Records with an inconclusive call do not appear. The source made the active and inactive calls. The call rests on the fitted dose curve; in most records, active means well fitted inhibition curve with a large enough effect; inconclusive means small, poorly fitted or top-dose-only effect; inactive means no such curve, though single readings can be large or run the other way.

Chain of Dual specificity protein kinase CLK2 (Homo sapiens) (P49760 whole entry, looked up, canonical isoform): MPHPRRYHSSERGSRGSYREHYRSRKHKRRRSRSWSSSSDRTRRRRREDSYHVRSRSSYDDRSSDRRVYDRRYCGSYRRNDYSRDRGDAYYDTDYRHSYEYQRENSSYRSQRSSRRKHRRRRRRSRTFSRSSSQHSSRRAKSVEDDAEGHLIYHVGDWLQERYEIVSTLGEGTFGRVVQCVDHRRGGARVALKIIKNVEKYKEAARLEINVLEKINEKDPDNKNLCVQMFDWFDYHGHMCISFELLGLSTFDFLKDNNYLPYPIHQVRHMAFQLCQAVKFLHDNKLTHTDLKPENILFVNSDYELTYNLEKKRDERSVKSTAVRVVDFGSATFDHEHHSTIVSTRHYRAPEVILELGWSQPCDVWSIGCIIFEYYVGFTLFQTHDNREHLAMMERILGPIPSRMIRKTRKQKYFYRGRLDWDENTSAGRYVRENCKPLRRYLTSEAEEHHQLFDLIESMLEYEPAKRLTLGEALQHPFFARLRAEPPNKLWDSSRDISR

The assay deals with Dual specificity protein kinase CLK2 (Homo sapiens) (UniProt P49760). As to the kind of experiment: Reaction Biology data for inhibitors of CLK2: Probe SAR. The settings on record: Reaction Biology CLK2 kinase assay, 10 uM ATP; series mostly up to 10 µM. The source says:
Alternative splicing of pre-mRNAs plays a major role in the regulation of eukaryotic gene expression. Alternative splicing is now thought to be one of the primary reasons for the complexity of higher organisms leading to an average of three protein isoforms per gene. Aberrant splicing can lead to a number of diseases and is known to play a role in rare genetic diseases such as progeria syndrome. Hutchinson-Gilford Progeria Syndrome (HGPS) is a pediatric premature aging disease caused by a spontaneous mutation in the lamin A/C (LMNA) gene due to a single point mutation in the lamin A gene effecting 1 in 4 million people. To identify both specific splicing modulators of the lamin A gene as well as general splicing modulators, a cell-based HTS assay was developed using a minigene reporter system (AIDs, 1459 & 1487). […] This AID summarizes the characterization of lead compounds in Clk2. NIH Molecular Libraries Probe Production Centers Network [MLPCN] NIH Chemical Genomics Center [NCGC] MLPCN Grant: MH084827 Assay Submitter (PI): Tom Misteli
Compound IC50s were determined at Reaction Biology (http://www.reactionbiology.com) with ten concentration points starting at 10 uM in the assay using a 3-fold dilution series. The control compound staurosporine was also tested in the 10-dose IC50 mode with the same 3-fold serial dilution, again starting at 10 uM. All kinase reactions were performed using 10 uM ATP in the assay. 100% activity was taken from kinase reactions with DMSO alone (the vehicle used for compound stock solutions).
With `c1cncc(CNc2ncncc2-c2ccc3c(c2)OCO3)c1`, the Potency entry is “inactive”.

Take `FC(F)(F)c1cc(Br)cc(Nc2nccc(-c3ccc4c(c3)OCO4)n2)c1`: the Potency is 0.344 µM (active). As for `Clc1ccc(CNc2nccc(-c3ccc4c(c3)OCCO4)n2)cc1Cl`, the Potency was 0.0391 µM (active). With `COc1ccc(-c2ccnc(NCc3ccc(Cl)c(Cl)c3)n2)cc1` the figure was 0.409 µM (active); with `Clc1cc(Cl)cc(CNc2nccc(-c3ccc4c(c3)OCO4)n2)c1`, 0.0234 µM (active). As to `Cc1nc(CN(C)c2ncnc3ccc(-c4ccc5[nH]ncc5c4)cc23)cs1`, the Potency is 0.16 µM (active). The same measure for `FC(F)(F)c1cccc(Nc2nccc(-c3ccc4c(c3)OCO4)n2)c1`: 0.0521 µM (active); for `c1cncc(CNc2ccnc(-c3ccc4cn[nH]c4c3)n2)c1`: 1.9 µM (active); for `Brc1cc(Br)cc(CNc2nccc(-c3ccc4c(c3)OCO4)n2)c1`: 0.0414 µM (active). The same measure for `Clc1ccc(CNc2ccnc(-c3ccc4c(c3)OCO4)n2)cc1Cl`: “inactive”; for `Clc1ccc(CNc2ncncc2-c2ccc3c(c2)OCO3)cc1Cl`: 1.56 µM (active). With `COc1ccc(-c2ccnc(NCc3ccc(Cl)cc3)n2)cc1` the figure was 1.09 µM (active); with `Clc1ccc(CNc2nccc(-c3ccc4[nH]ncc4c3)n2)cc1Cl`, 0.19 µM (active); with `c1nc(NCC2CCCO2)c2cc(-c3ccc4c(c3)OCO4)ccc2n1` (stereo unspecified), 0.358 µM (active). Turning to `c1cc(-c2ccc3c(c2)OCO3)nc(Nc2ccc3c(c2)OCO3)n1`, the Potency was 0.259 µM (active). Consider `COc1ccc(-c2ccnc(NCc3ccc(Cl)c(Cl)c3)n2)cc1OC`, for which the Potency result was “inactive”. The same measure for `Clc1ccc(CNc2nccc(-c3ccc4c(c3)OCO4)n2)cc1Cl`: 0.0204 µM (active).

On to `Cc1c(-c2ccnc(NCc3cccnc3)n2)sc(=O)n1C`, for which the Potency was 0.576 µM (active). In the case of `Cc1nc(CN(C)c2ncnc3ccc(-c4ccc5c(c4)OCO5)cc23)cs1`, the Potency is 0.0448 µM (active). Take `Clc1ccc(Nc2nccc(-c3ccc4c(c3)OCO4)n2)cc1`: the Potency result is “inactive”. The same measure for `COc1cccc(-c2ccnc(NCc3ccc(Cl)cc3)n2)c1`: “inactive”; for `Cc1c(-c2ccnc(NCc3ccc(Cl)cc3)n2)sc(=O)n1C`: 0.7 µM (active); for `Cc1nc(CNc2ncnc3ccc(-c4ccc5c(c4)OCO5)cc23)cs1`: 0.187 µM (active). In the case of `c1cncc(CNc2nccc(-c3ccc4[nH]ncc4c3)n2)c1`, the Potency is 0.462 µM (active). With `Clc1ccc(CNc2nccc(-c3ccc4cn[nH]c4c3)n2)cc1Cl` the figure was 0.429 µM (active). The same measure for `c1cncc(CNc2ccnc(-c3ccc4[nH]ncc4c3)n2)c1`: 0.665 µM (active); for `c1cncc(CNc2nccc(-c3ccc4c(c3)OCO4)n2)c1`: 0.0598 µM (active). The same measure for `O=[N+]([O-])c1cc(Nc2nccc(-c3ccc4c(c3)OCO4)n2)cc(C(F)(F)F)c1`: 0.0398 µM (active); for `Clc1cc(Cl)cc(CNc2ncncc2-c2ccc3c(c2)OCO3)c1`: 0.231 µM (active); for `Brc1ccc(CNc2nccc(-c3ccc4c(c3)OCO4)n2)cc1Br`: 0.0296 µM (active). Take `COc1cccc(-c2ccnc(NCc3ccc(Cl)c(Cl)c3)n2)c1`: the Potency result is “inactive”.
